Legend:
Experiment in all cases: PBM binding z-score (relative to random genomic background probes); higher = stronger binding; sequences stand for … in GC…GCGATTGACAGCGTAGAATGAAGG
[1] = tested on: PPARg:RXRa DBDmut IVT, anti-RXR (DBD mutation: RXRa K156A/R161A, NR concentration 270 nM, RXRa partner concentration 90 nM)
Outline: (§1)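 The probes on custom Agilent 4×180K protein-binding microarrays were double-stranded, with 34-nt variable regions bearing direct-repeat seeds, single-nucleotide variants, half-site ablations and random human genomic background sequences. Incubation lasted 1 h with ligand-free nuclear receptor dimers in PBS pH 7.4, 2% milk, 0.02% Triton X-100, 1 mM DTT, 0.2 mg/mL BSA and 0.4 mg/ml salmon testes DNA. Antibodies against each partner (one per run) detected bound dimers, and fluorescence scans were regression-normalized. Binding z-scores take the random background probes as reference.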

[2] = tested on: PPARg:RXRa IVT, anti-PPARg (NR concentration 270 nM, RXRa partner concentration 90 nM)
Outline: as §1

[3] = tested on: PPARg homodimer (NR concentration 180 nM)
Outline: as §1

[4] = tested on: PXR:RXRa (NR concentration 270 nM, RXRa partner concentration 90 nM)
Outline: as §1

[5] = tested on: PXR homodimer (NR concentration 270 nM)
Outline: as §1

[6] = tested on: RARa:RXR (NR concentration 270 nM, RXRa partner concentration 90 nM)
Outline: as §1

[7] = tested on: RARa homodimer (NR concentration 270 nM)
Outline: as §1

[8] = tested on: RARb:RXRa (NR concentration 270 nM, RXRa partner concentration 90 nM)
Outline: as §1

[9] = tested on: RARb homodimer (NR concentration 270 nM)
Outline: as §1

[10] = tested on: RARg:RXRa (NR concentration 270 nM, RXRa partner concentration 90 nM)
Outline: as §1

[11] = tested on: RARg homodimer (NR concentration 270 nM)
Outline: as §1

[12] = tested on: RXRa DBDmut IVT, anti-RXR (DBD mutation: RXRa K156A/R161A, NR concentration 90 nM)
Outline: as §1

[13] = tested on: RXRa homodimer (NR concentration 180 nM)
Outline: as §1

[14] = tested on: THRa:RXRa (NR concentration 90 nM, RXRa partner concentration 90 nM)
Outline: as §1

[15] = tested on: THRa homodimer (NR concentration 90 nM)
Outline: as §1

[16] = tested on: VDR:RXRa (NR concentration 270 nM, RXRa partner concentration 90 nM)
Outline: as §1

[17] = tested on: VDR homodimer (NR concentration 270 nM)
Outline: as §1

Sequence | PBM binding z-score [1] | PBM binding z-score [2] | PBM binding z-score [3] | PBM binding z-score [4] | PBM binding z-score [5] | PBM binding z-score [6] | PBM binding z-score [7] | PBM binding z-score [8] | PBM binding z-score [9] | PBM binding z-score [10] | PBM binding z-score [11] | PBM binding z-score [12] | PBM binding z-score [13] | PBM binding z-score [14] | PBM binding z-score [15] | PBM binding z-score [16] | PBM binding z-score [17]
CCGAGTAGGTTACGAGGGAGCATTCAGTGCGAAT | 4.73 | 3.51 | 0.106 | 0.602 | 0.000491 | 0.506 | -0.145 | 0.887 | 0.337 | 0.625 | 0.53 | 0.00513 | 0.6 | 0.829 | -0.661 | 1.11 | -0.171
TCGAGTAGGTTACGGGCGCATTCAGGGATGAAGA | 2.38 | 2.9 | 0.541 | -0.126 | -0.432 | 0.353 | -0.39 | 0.68 | 0.216 | 0.276 | 0.202 | -0.064 | 0.599 | 0.304 | -0.327 | -0.354 | -0.375
CCATGTAGGTTAAGGGGGTCATTCAGTTTGAAAG | 5.55 | 6.99 | 4.47 | 5.83 | 12.1 | 5.82 | 2.79 | 3.46 | 4.05 | 5.03 | 3.85 | 2.37 | 5.74 | 3.87 | 2.67 | 7.41 | 6.01
CCGAGTAGGTTACGAGGGGGCATTCATTGCGAAT | 4.44 | 4.49 | 1.17 | 4.23 | 0.535 | 2.77 | 0.224 | 1.94 | 2.05 | 3.01 | 2.09 | 1.21 | 2 | 3.7 | 0.405 | 4.7 | 2.02
CCGAGTAGGTTGCGAGGGGGCATTCAGTGCGAAT | 1.37 | 2.13 | 0.668 | 3.67 | 4.85 | 2.34 | 0.292 | 1.57 | 1.77 | 1.99 | 1.28 | 1.58 | 1.27 | 3.09 | 0.684 | 4.26 | 3.23
CTGAGTAGGTTACGAGGGGGCATTCAGTGCGAAT | 6.01 | 6.11 | 1.78 | 4.54 | 4.99 | 3 | 0.52 | 2.26 | 2.18 | 3.13 | 2.47 | 1.46 | 1.72 | 3.67 | 0.778 | 5.14 | 3.31
TCGAGTAGGTTACGGGGGCATTCACGGATGAAGA | 5.07 | 6.04 | 2.12 | 3.21 | 1.4 | 3.16 | 0.0892 | 2.51 | 2.05 | 3.38 | 2.31 | 1.78 | 3.16 | 2.86 | 1.23 | 3.95 | 2.93
CTATGTAGGTTAAGGGGTTCATTCAGTTTGAAAG | 6.98 | 6.85 | 1.79 | 5.14 | 12.3 | 3.12 | 1.25 | 1.82 | 1.75 | 1.88 | 1.04 | 2.79 | 2.55 | 1.92 | 0.473 |  | 7.01
TCGCGTAGGTTACGGGGGCATTCAGGGATGAAGA | 2.78 | 4.58 | 1.25 | 3.16 | 1.49 | 3.42 | 0.315 | 2.72 | 2.37 | 3.63 | 2.87 | 1.99 | 3.08 | 3.93 | 1.5 |  | 2.44
CCGAGTAGGTTACGAGGGGGCACTCAGTGCGAAT | 4.86 | 4.51 | 1.46 | 4.32 | 3.02 | 2.87 | 0.931 | 2.04 | 2.29 | 3.19 | 2.39 | 0.868 | 2.17 | 3.74 | 0.205 | 4.68 | 2.68
TTGAGTAGGTTACGGGGGCATTCAGGGATGAAGA | 6.29 | 6.86 | 5.24 | 3.31 | 3.21 | 3.81 | 2.56 | 2.9 | 2.59 | 3.71 | 3.05 | 2.36 | 3.3 | 3.83 | 2.02 | 4.34 | 4.22
CCGAGTAGGTAACGAGGGGGCATTCAGTGCGAAT | 3.83 | 3.65 | 0.975 | 3.42 | 4.31 | 2.24 | 0.592 | 1.31 | 1.62 | 1.9 | 1.27 | 0.932 | 1.21 | 2.73 | 0.519 | 4.19 | 3.01
TCGAGTAGGCTACGGGGGCATTCAGGGATGAAGA | 2.36 | 3.36 | 0.299 | 1.77 | 0.484 | 1.43 | -0.44 | 0.961 | 1.01 | 1.2 | 0.904 | 0.682 | 1.13 | 3.63 | 0.228 |  | 2.66
CCGAGTAGGTTACGAGGGGCCATTCAGTGCGAAT | 4.13 | 3.51 | 0.766 | 2.92 | 1.09 | 1.11 | 0.136 | 1.47 | 1.53 | 1.3 | 1.23 | 0.177 | 0.889 | 3.34 | -0.418 |  | 0.802
CCGAGTAGGTTACGCGGGGGCATTCAGTGCGAAT | 4.28 | 4.82 | 1.38 | 5.72 | 7.61 | 3.67 | 0.0169 | 2.29 | 2.09 | 3.1 | 2.15 | 1.8 | 2.23 | 4.51 | 0.878 | 5.48 | 3.76
CCGAGTTGGTTACGAGGGGGCATTCAGTGCGAAT | 0.938 | 1.51 | 1.98 | 3.41 | 7.65 | 2.14 | 0.677 | 1.31 | 1.81 | 1.91 | 1.44 | 2.58 | 1.02 | 2.46 | 0.911 | 4.32 | 4.2
CTATGTAGGTTAAGGTGGTCATTCAGTTTGAAAG | 7.1 | 7 | 1.36 | 0.913 | 0.758 | 0.941 | 0.483 | 1.53 | 1.42 | 1.02 | 1.05 | 0.518 | 1.08 | 1.36 | 0.282 |  | 0.721
CCGAGTAGGTTACGAGGGGGCATTCACTGCGAAT | 4.81 | 4.25 | 1.02 | 4.44 | 0.728 | 2.66 | 0.267 | 2.12 | 2.02 | 3.01 | 2.43 | 1.06 | 1.98 | 3.81 | 0.568 | 4.98 | 2.51
CCGAGTAGGTTACGAGGGGGCAGTCAGTGCGAAT | 4.71 | 4.53 | 2.79 | 3.74 | 1.86 | 2.38 | 0.525 | 2.15 | 2.02 | 2.81 | 2.42 | 0.582 | 1.55 | 3.29 | 0.478 | 3.95 | 1.68
TCGAGTAGGTTACGGGGGCATTAAGGGATGAAGA | 4.98 | 6.1 | 1.98 | 2.76 | 1.24 | 2.79 | 0.727 | 2.59 | 1.91 | 3.09 | 2.32 | 1.61 | 2.56 | 2.83 | 0.949 | 3.4 | 2.81
CTATGTAGGTTAAGGGGATCATTCAGTTTGAAAG | 7.23 | 6.92 | 1.89 | 1.01 | 0.432 | 0.816 | 0.323 | 1.05 | 0.917 | 0.82 | 0.66 | 0.605 | 1.12 | 0.96 | 0.136 |  | 0.834
CCGAGTAGGTTACGAGGGGGAATTCAGTGCGAAT | 4.48 | 4.06 | 0.811 | 1.55 | 0.309 | 1.23 | 0.123 | 1.26 | 0.662 | 1.53 | 1.1 | 0.572 | 1.09 | 1.79 | 0.0868 | 1.7 | 0.419
CTATGTAGGTTAAGAGGGTCATTCAGTTTGAAAG | 7.34 | 7.14 | 2.35 | 3.96 | 5.84 | 3.56 | 0.734 | 2.63 | 3.03 | 3.16 | 2.3 | 1.33 | 3.33 | 2.42 | 0.33 | 6.27 | 3.39
TCGAGTAGGTTACGGGGGCATACAGGGATGAAGA | 5.24 | 5.71 | 3.33 | 2.97 | 1.54 | 3.27 | 0.305 | 2.65 | 2.05 | 3.68 | 2.84 | 1.44 | 3.07 | 3.53 | 1.18 | 3.54 | 2.83
CCGAGTATGTTACGAGGGGGCATTCAGTGCGAAT | 1.52 | 1.95 | 1.3 | 3.07 | 4.74 | 2.27 | 0.735 | 1.15 | 1.63 | 1.76 | 1.26 | 2.1 | 1.31 | 2.31 | 0.458 |  | 3.74
CAGAGTAGGTTACGAGGGGGCATTCAGTGCGAAT | 5.73 | 5.83 | 1.94 | 4.86 | 6.24 | 2.83 | 1.21 | 2.45 | 2.26 | 3.13 | 2.84 | 1.78 | 2.2 | 3.68 | 1.15 | 5.33 | 4.2
CCGAGTAGGTTATGAGGGGGCATTCAGTGCGAAT | 3.45 | 4.11 | 1.86 | 4.85 | 5.74 | 2.87 | 0.734 | 2.06 | 2.32 | 2.98 | 2.83 | 1.66 | 1.95 | 3.88 | 1.86 | 5.25 | 3.74
CCGAGTAGGTTACGAGGGGGGATTCAGTGCGAAT | 5.06 | 4.91 | 2 | 3.27 | 2.11 | 2.61 | 0.858 | 1.84 | 1.82 | 2.43 | 1.99 | 1.88 | 1.24 | 3.19 | 1.76 | 3.17 | 1.94
TCGAGTAGGTTACGGAGGCATTCAGGGATGAAGA | 3.09 | 3.05 | 0.325 | 0.0271 | -0.388 | 0.547 | -0.666 | 0.731 | 0.171 | 0.578 | 0.4 | -0.134 | 0.833 | 1.1 | -0.655 | 0.176 | -0.549
TCGAGTAGGTTTCGGGGGCATTCAGGGATGAAGA | 2.63 | 3.84 | 1.79 | 2.62 | 2.07 | 2.22 | 0.713 | 1.67 | 1.5 | 2.01 | 1.38 | 1.48 | 1.5 | 3.54 | 1.69 |  | 3.56

Reference: the supplement of paper PMC6555819
